# Most compounds without a hit are left out; they make up all but 1.3% or so of the library.
# AmpC inh detg: qHTS Inhibitors of AmpC Beta-Lactamase (assay with detergent); AmpC hydrolysis of nitrocefin, absorbance 480 nm, 0.01% Triton; Potency, µM (highest dose often 114 µM), for inactives: at the highest dose activity change, negative = inhibition, hits mostly inhibitors; actives 0.041% (n = 370,000); AID 485294, 2010;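 also: 0% = no-compound wells and -100% = no-enzyme wells; nearly all actives have a fitted effect of over 25% in size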
#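 AmpC (5.3 nM in the dispensed reagent) in 20 mM phosphate pH 7.0 with 0.01% (detergent screen) or 0.0001% Triton X-100 was preincubated with compounds for 15 min at room temperature. Nitrocefin was then added from an 800 uM solution, and hydrolysis was followed at 480 nm.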
# Giardia FBPA inh-1: qHTS Assay for Inhibitors of Fructose-1,6-bisphosphate Aldolase from Giardia Lamblia; A8B2U2; purified Giardia FBPA; Potency, µM (highest dose often 59.6 µM), for the others: at the highest dose activity, negative = inhibition, hits mostly inhibitors; actives 0.71% (n = 290,000); also: nearly all actives have a fitted effect of over 55% in size
#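 Giardia FBPA (40 nM reagent) was preincubated 10 min at RT with compound (up to 57.5 uM final), then substrate plus GAPDH/TPI/NAD/arsenate coupling system with diaphorase/resazurin was added; resorufin fluorescence (525/598 nm) was read after 20 min.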
# AmpC inh no detg: qHTS Inhibitors of AmpC Beta-Lactamase (assay without detergent) | P00811 | Potency, µM (top dose mostly 57.1 µM), for inactives: at the highest dose activity change, negative = inhibition, usual class: inhibitors | AID 485341, 2010 | AmpC nitrocefin hydrolysis, absorbance 480 nm, 0.0001% Triton | actives 0.52% (n = 330,000);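 also: plate controls were no compound for no effect and no enzyme for full effect; nearly all actives have a fitted effect of over 20% in size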
#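 20 mM phosphate pH 7.0 + 0.01% (detergent screen) or 0.0001% Triton X-100; 5.3 nM AmpC reagent; cpd preinc 15 min RT; nitrocefin (800 uM stock) to start; A480 q20 s × 4 min; Activity was normalised to no-enzyme and no-compound control wells.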
# LmPK inhibitor: qHTS Assay for Inhibitors of Leishmania Mexicana Pyruvate Kinase (LmPK); Q27686; purified LmPK, Kinase-Glo ATP luminescence, 1 h; Potency, µM (top dose mostly 57.5 µM), without a hit: at the top dose activity change, negative = inhibition, most hits filed as inhibitors; actives 0.37% (n = 290,000)
#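 Purified LmPK (0.1 nM) converted ADP (0.1 mM) to ATP with PEP (0.5 mM) in imidazole buffer pH 7.2 with KCl and MgCl2, 1 h at room temperature. ATP was read by Kinase-Glo luminescence; data normalized to uninhibited and no-enzyme controls.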
# AMA1-RON2 inh: qHTS for Inhibitors of AMA1-RON; Towards Development of Antimalarial Drug Lead: Primary Screen. actives 0.2% (n = 360,000). AlphaScreen AMA1-biotinylated RON2 peptide binding. AID 720542, 2013. Potency, µM (doses to about 58.2 µM), for the others: top-dose activity change, negative = inhibition, hits mostly inhibitors. Plasmodium falciparum AMA1 (3D7) - RON2 peptide interaction;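 also: 0% = vehicle wells and -100% = peptide control; nearly all actives have a fitted effect of over 45% in size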
#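 AMA1 (3D7) with his tag at 25 nM final met compounds first, then biotinylated RON2 peptide at 25 nM; detection used donor plus acceptor beads, 10 µg/mL apiece, read by AlphaScreen after 30 min at room temperature.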
# Giardia growth: qHTS Assay for Inhibitors of Fructose-1,6-bisphosphate Aldolase from Giardia Lamblia: Giardia lamblia growth inhibition; actives 5% (n = 1,500); Potency, µM (doses to about 57.5 µM), inactives show top-dose activity change, negative = inhibition, usual class: inhibitors; Giardia lamblia trophozoite growth inhibition; AID 2785, 2010; shares compounds with Giardia FBPA inh-1;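 also: trophozoites exposed to compound for 48 h at 37 °C; nearly all actives have a fitted effect of over 70% in size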
# Mammal cell tox: qHTS Assay for Inhibitors of Fructose-1,6-bisphosphate Aldolase from Giardia Lamblia: Mammalian cellular toxicity | mammalian cell viability counter-screen, qHTS | shares compounds with Giardia FBPA inh-1 | Potency, µM (series often up to 57.5 µM), for inactives: at the top dose viability change, negative = toxicity, actives largely listed as inhibitors | actives 4% (n = 1,500);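 also: Chinese hamster ovary cells used as mammalian cytotoxicity surrogate; viability measured as cellular ATP by luminescence; compound exposure lasted 48 h before reading; nearly all actives have a fitted effect of over 60% in size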
# Giardia FBPA inh-2: qHTS Assay for Inhibitors of Fructose-1,6-bisphosphate Aldolase from Giardia Lamblia: Primary screen confirmation | shares compounds with Giardia FBPA inh-1 | purified Giardia aldolase enzyme activity, qHTS | Potency, µM (titrated, usually from 57.5 µM), without a hit: top-dose activity change, negative = inhibition, usual class: inhibitors | actives 5% (n = 1,500) | AID 2787, 2010; also: nearly all actives have a fitted effect of over 45% in size
# Rabbit aldolase: qHTS Assay for Inhibitors of Fructose-1,6-bisphosphate Aldolase from Giardia Lamblia: Rabbit FBPA Selectivity. actives 4% (n = 1,500). AID 2794, 2010. Potency, µM (highest dose often 57.5 µM), for inactives: at the highest dose activity, negative = inhibition, most hits filed as inhibitors. shares compounds with Giardia FBPA inh-1. Rabbit muscle FBPA enzyme inhibition, selectivity counter-screen; also: nearly all actives have a fitted effect of over 60% in size
# Target sequence (P00883 whole entry, looked up): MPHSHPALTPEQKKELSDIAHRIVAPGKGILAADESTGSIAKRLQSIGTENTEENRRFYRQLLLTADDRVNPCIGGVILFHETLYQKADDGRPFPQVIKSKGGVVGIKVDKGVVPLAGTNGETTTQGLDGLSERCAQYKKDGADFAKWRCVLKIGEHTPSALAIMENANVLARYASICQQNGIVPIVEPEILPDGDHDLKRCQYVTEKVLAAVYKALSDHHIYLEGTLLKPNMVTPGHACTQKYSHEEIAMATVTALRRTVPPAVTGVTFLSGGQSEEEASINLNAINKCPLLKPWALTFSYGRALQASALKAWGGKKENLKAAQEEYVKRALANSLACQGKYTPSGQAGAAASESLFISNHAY
# GAPDH counter: qHTS Assay for Inhibitors of Fructose-1,6-bisphosphate Aldolase from Giardia Lamblia: Coupling assay counterscreen confirmation | shares compounds with Giardia FBPA inh-1 | GAPDH coupling enzyme counterscreen, biochemical, qHTS | Potency, µM (top dose mostly 57.5 µM), for the others: at the highest dose activity change, negative = inhibition, hits mostly inhibitors | actives 6% (n = 1,500) | AID 2795, 2010; also: nearly all actives have a fitted effect of over 55% in size
# The depositor's hits bear a star; ? = inconclusive; · = no result shown; [ ] = another dose, or the depositor's remark. Calls follow the shape of the dose curve; as a rule, active = well fitted curve in the direction sought with a large enough effect; inconclusive = small, poorly fitted or top-dose-only effect, or another doubt; inactive = no such curve, though single readings can be large; an effect the other way counts as inactive or inconclusive. Unless noted, % is scaled to controls: 0 for no effect and ±100 for the full control effect; potency is read from the fitted curve at half-maximal effect.
SMILES,AmpC inh detg,Giardia FBPA inh-1,AmpC inh no detg,LmPK inhibitor,AMA1-RON2 inh,Giardia growth,Mammal cell tox,Giardia FBPA inh-2,Rabbit aldolase,GAPDH counter
CC(=O)Nc1ccc2nc(-c3ccccn3)[nH]c2c1,-1.5%,?,1.3%,-24.9%,131.9%,·,·,·,·,·
Cc1cc(C)nc(N/N=C/c2ccccc2OCc2ccccc2)n1,-4.8%,-6.6%,-49.5%,-1.8%,37.7%,·,·,·,·,·
COc1cccc2sc(Nc3nnc(-c4ccc(F)cc4)o3)nc12,?,15.8µM*,137.7%,5.7%,42.1%,66.6%,-10.6%,13.1%,-5.8%,-0.3%
O=[N+]([O-])c1cc2c(cc1CN1CCN(CCOCCO)CC1)OCO2,-13.4%,10µM*,-15.3%,-5.7%,0.0%,-3.1%[10.4 µM],8.9%,-18.0%,4.6%,1.8%
COc1cc(OC)cc(C(=O)NC(=S)N2C[C@H]3C[C@H](C2)c2cccc(=O)n2C3)c1,-12.6%,11.2µM*,-26.1%,-0.6%,93.4%,17.5%,11.7%,6.2%,-2.0%,12.9%
O=C(CNCC1CCCO1)NCc1ccco1 (configuration not stated),7.7%,15.8µM*,-26.0%,-3.4%,-10.0%,?,3.9%,2.2%,8.4%,7.4%
CC(=O)Nc1cccc(C(=O)NN2C(=O)NC3(CCC(C)CC3)C2=O)c1 (configuration not stated),·,·,·,·,0.0%,·,·,·,·,·
COc1cc(C(=O)NC(=S)N2C[C@H]3C[C@H](C2)c2cccc(=O)n2C3)cc(OC)c1OC,-8.3%,11.2µM*,-14.0%,-3.2%,97.3%,10.9%[10.4 µM],17.3%,3.4%,9.9%,9.4%
CCOc1ccc2nc(NC(=O)c3cnccn3)sc2c1,-1.4%,2.2%,-0.2%,-22.1%,16.1%,·,·,·,·,·
CC1CC(C)CN(C(=O)C(C)N(C)CC(=O)Nc2ccc(Cl)cc2)C1 (configuration not stated),?,19.9µM*,89.7%,-1.3%,?,-4.5%,-12.2%,-2.4%,5.1%,6.1%
COc1ccc(/C=C/C(=O)NC(=S)N2C[C@H]3C[C@H](C2)c2cccc(=O)n2C3)cc1OC,-11.1%,7.94µM*,-4.1%,2.4%,63.2%,?,1.4%,4.6%,-0.2%,17.0%
NC(=S)N/N=C/c1ccc(Br)o1,?,?,-8.3%,5.3%,77.0%,·,·,·,·,·

# From PubChem BioAssay
